According to PubChem BioAssay:
Calls of active or inactive are those of the source. Unless noted, no rule for the calls is given here.

Columns and labels:
[1] = tested on: Wnt5a (protein binding on small-molecule microarray); assay: Wnt5a binders on small-molecule microarray, primary screen, biophysical, 635/667 nm fluorescence (AID 1142); settings: 635 nm fluorescence, higher = more signal;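 also: fluorescence read at 667 nm with signal to noise per printed feature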
[2] = cell viability in Huh7 cells, primary screen, cytotoxicity control for HCV replication inhibitor project, CellTiter-Glo luminescence, basal, 48 h (AID 1143); settings: Huh7 HCV replicon, higher = more signal, called active from +8 up or from −8 down;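 also: Huh7 hepatoma cells carrying a hepatitis C replication reporter with no stimulus; test concentration not given here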
[3] = P. aeruginosa biofilm formation inhibitors, primary screen, PAO1 strain, BacTiter-Glo luminescence, LB-PBS (AID 1144); settings: 12 h, higher = more signal
[4] = CREB reporter modulators without forskolin, primary screen, cell-based, PC12, CRE-LacZ reporter, unstimulated (AID 1145); settings: no forskolin, luminescence, 4.5 h, higher = more signal, called active from +8 up or from −8 down
[5] = CREB reporter modulators under forskolin, primary screen, cell-based, PC12, CRE-LacZ reporter, forskolin-stimulated (AID 1146); settings: luminescence, 4.5 h, higher = more signal, called active from +8 up or from −8 down;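 also: PC12 cells with 6xCRE LacZ reporter stimulated by forskolin 10 µM; beta-galactosidase reporter signal reflecting CREB driven transcription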
[6] = molecular target: Streptavidin (Streptomyces avidinii) (UniProt P22629); assay: streptavidin binders on small-molecule microarray, primary screen, artefact control for SMM compound annotation, biophysical, 635/667 nm fluorescence (AID 1147); settings: streptavidin binding, higher = more signal;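 also: signal reflects streptavidin binding to arrayed compounds as a control protein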
[7] = small-molecule binders of probe aInhba, primary screen, biochemical, small-molecule microarray, 635/667 nm fluorescence (AID 1148); settings: higher = more signal;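 also: score merges 667nm spot fluorescence with signal-to-noise for antibody binding to printed compounds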
Torsin-1A (Homo sapiens) [8] = molecular target: Torsin-1A (Homo sapiens) (UniProt O14656); assay: torsin A binders from cell lysate, primary screen, small-molecule microarray, wild-type, 635/667 nm (AID 1149); settings: COS7 hTOR1A-WT lysate, 635 nm fluorescence, higher = more signal
Torsin-1A (Homo sapiens) [9] = molecular target: Torsin-1A (Homo sapiens) (UniProt O14656); assay: small-molecule binders of mutant TOR1A in lysate, primary screen, cell lysate, small-molecule microarray, COS7 lysate, 635/667 nm fluorescence (AID 1150); settings: COS7 hTOR1A mutant lysate, 635 nm fluorescence, higher = more signal;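 also: score pools 667 nm emission and signal to noise measuring lysate protein binding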
[10] = tested on: Sonic hedgehog protein (Shh); assay: small-molecule binders of Shh protein, primary screen, biochemical, small-molecule microarray, 635/667 nm fluorescence (AID 1151); settings: small-molecule microarray binding, 635 nm fluorescence; higher = more signal;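 also: Shh protein binding to compounds spotted on small-molecule microarray slides; score combines spot fluorescence intensity with signal-to-noise across triplicate slides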
[11] = E. coli DRC41 culture turbidity changes, primary screen, E. coli filamentation inducer project, strain DRC41, OD650, 48 h (AID 1152);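 also: E. coli MC1000 strain DRC41 lacking acrAB efflux pump and sulA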; settings: E. coli DRC41 (acrAB sulA), higher = more signal, called active from +8 up or from −8 down
[12] = small-molecule binders of probe aLefty1, primary screen, biochemical, small-molecule microarray, 635/667 nm fluorescence (AID 1153); settings: higher = more signal;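 also: score merges spot fluorescence with signal-to-noise ratio from the scanned slide images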
[13] = PSAC antagonists in infected red cells, primary screen, cell-based, P. falciparum Indochina, OD700, 1 h (AID 1154); settings: P. falciparum Indochina infected RBC osmotic lysis, higher = more signal, called active from +8 up or from −8 down
[14] = PSAC antagonists in infected red cells, primary screen, cell-based, P. falciparum Indochina, OD700, 2 h (AID 1155);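 also: lysis reports solute entry through the parasite surface anion channel PSAC; channel blockers reduce lysis of infected cells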; settings: P. falciparum Indochina infected erythrocytes, osmotic lysis OD700; higher = more signal, called active from +8 up or from −8 down
[15] = osmotic lysis modulators in infected erythrocytes, primary screen, PSAC antagonist project, cell-based, P. falciparum Indochina, OD700, 3 h (AID 1156); settings: higher = more signal, called active from +8 up or from −8 down
[16] = PSAC antagonists in infected red cells, primary screen, cell-based, P. falciparum Indochina, OD700, 18 h (AID 1157); settings: P. falciparum Indochina infected erythrocytes, osmotic lysis OD700, 18 h; higher = more signal, called active from +8 up or from −8 down
[17] = modulators of S6 phosphorylation in cells, primary screen, cell-based, A549, cytoblot, luminescence, serum-stimulated (AID 1158); settings: A549 phospho-S6 cytoblot, 5 h, higher = more signal;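 also: serum-stimulated A549 lung adenocarcinoma cells; signal is phosphorylated S6 detected by cytoblot immunostaining with HRP secondary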
[18] = molecular target: NADPH oxidase 2 (Homo sapiens) (UniProt P04839); assay: NOX2-dependent H2O2 signal modulators, primary screen, NOX inhibitor project, cell-based, HEK293-NOX2, PMA-stimulated, Amplex Red fluorescence (AID 1159); settings: 45 min, higher = more signal, called active from +8 up or from −8 down; also: test concentration not given here
[19] = molecular target: NADPH oxidase 4 (Homo sapiens) (UniProt Q9NPH5); assay: NOX4-dependent H2O2 signal modulators, primary screen, NOX inhibitor project, cell-based, HEK293-NOX4, tetracycline-induced, Amplex Red fluorescence (AID 1160); settings: 45 min, higher = more signal, called active from +8 up or from −8 down
[20] = molecular target: NADPH oxidase 5 (Homo sapiens) (UniProt Q96PH1); assay: NOX5-dependent H2O2 signal modulators, primary screen, NOX inhibitor project, cell-based, HEK293-NOX5, Amplex Red fluorescence (AID 1161); settings: HEK293-NOX5, ionomycin, 45 min, higher = more signal
Chain of NADPH oxidase 5 (Homo sapiens) (Q96PH1 whole entry, looked up): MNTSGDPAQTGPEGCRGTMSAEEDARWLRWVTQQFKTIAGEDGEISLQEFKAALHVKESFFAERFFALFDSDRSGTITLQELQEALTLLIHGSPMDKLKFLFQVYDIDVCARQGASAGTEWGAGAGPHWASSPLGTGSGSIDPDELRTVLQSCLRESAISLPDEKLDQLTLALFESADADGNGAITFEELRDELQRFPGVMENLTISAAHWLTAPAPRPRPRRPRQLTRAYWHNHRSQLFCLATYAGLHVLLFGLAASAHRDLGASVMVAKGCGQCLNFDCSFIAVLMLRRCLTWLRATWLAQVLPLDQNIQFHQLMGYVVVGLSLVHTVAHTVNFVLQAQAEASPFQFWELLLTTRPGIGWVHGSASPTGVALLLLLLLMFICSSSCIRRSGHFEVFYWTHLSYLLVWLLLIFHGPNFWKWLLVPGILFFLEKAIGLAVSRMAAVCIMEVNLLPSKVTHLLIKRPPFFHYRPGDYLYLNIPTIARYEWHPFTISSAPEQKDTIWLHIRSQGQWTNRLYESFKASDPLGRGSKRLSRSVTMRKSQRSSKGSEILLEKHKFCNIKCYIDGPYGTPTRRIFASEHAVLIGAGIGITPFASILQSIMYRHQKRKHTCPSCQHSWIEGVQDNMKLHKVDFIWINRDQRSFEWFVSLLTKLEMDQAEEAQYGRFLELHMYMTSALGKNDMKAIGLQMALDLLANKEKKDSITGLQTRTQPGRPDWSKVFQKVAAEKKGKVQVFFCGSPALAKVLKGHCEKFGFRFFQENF

Chain of NADPH oxidase 2 (Homo sapiens) (P04839 whole entry, looked up): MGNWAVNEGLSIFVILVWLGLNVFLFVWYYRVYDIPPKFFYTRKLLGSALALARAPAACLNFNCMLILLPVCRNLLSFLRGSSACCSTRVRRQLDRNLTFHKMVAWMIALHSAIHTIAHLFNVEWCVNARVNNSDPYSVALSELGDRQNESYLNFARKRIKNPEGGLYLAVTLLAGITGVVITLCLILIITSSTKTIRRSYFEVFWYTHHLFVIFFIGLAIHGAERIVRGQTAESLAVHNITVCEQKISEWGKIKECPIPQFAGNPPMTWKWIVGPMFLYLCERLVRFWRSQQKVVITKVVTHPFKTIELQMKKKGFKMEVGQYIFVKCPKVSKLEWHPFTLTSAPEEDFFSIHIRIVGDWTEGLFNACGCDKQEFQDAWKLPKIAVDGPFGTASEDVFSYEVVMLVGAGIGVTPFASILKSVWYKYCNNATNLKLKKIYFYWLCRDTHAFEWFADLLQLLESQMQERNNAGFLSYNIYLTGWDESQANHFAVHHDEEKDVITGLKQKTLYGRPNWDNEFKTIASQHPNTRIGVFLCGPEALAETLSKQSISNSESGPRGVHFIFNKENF
Chain of Torsin-1A (Homo sapiens) (O14656 whole entry, looked up): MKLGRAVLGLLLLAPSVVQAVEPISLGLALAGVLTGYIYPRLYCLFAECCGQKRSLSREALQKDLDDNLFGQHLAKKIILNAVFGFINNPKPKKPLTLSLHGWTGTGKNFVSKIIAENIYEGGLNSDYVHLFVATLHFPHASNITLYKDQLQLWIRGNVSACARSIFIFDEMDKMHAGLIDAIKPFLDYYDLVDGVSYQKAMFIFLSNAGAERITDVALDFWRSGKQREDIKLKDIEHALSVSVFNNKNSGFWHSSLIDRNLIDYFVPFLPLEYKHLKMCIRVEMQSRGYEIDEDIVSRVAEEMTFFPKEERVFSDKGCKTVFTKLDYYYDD
Chain of Streptavidin (Streptomyces avidinii) (P22629 whole entry, looked up): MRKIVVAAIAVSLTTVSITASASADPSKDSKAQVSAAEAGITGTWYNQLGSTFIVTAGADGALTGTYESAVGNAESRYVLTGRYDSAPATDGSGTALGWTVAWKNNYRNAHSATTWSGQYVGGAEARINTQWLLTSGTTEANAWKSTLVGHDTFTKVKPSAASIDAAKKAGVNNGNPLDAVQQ
Chain of NADPH oxidase 4 (Homo sapiens) (Q9NPH5 whole entry, looked up): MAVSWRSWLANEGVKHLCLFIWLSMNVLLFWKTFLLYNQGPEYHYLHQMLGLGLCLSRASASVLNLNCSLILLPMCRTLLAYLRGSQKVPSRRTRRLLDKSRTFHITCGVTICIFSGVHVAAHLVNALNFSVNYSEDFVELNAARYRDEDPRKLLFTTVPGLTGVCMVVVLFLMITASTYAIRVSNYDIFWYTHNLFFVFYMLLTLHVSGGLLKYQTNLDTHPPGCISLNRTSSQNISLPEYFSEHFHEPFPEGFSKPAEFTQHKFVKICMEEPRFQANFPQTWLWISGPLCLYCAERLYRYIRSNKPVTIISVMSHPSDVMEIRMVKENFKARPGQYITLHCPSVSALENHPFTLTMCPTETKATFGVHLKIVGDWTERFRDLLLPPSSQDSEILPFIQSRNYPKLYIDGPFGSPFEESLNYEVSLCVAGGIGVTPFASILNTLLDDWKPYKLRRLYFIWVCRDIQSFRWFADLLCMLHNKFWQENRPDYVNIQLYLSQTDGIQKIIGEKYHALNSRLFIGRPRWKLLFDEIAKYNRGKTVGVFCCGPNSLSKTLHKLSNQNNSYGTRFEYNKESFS

SMILES	composite z-score [1]	z-score [2]	z-score [3]	z-score [4]	z-score [5]	composite z-score [6]	composite z-score [7]	composite z-score (Torsin-1A (Homo sapiens) [8])	composite z-score (Torsin-1A (Homo sapiens) [9])	composite z-score [10]	z-score [11]	composite z-score [12]	z-score [13]	z-score [14]	z-score [15]	z-score [16]	z-score [17]	z-score [18]	z-score [19]	z-score [20]
CCOC(=O)C[C@H]1[C@H](OC(=O)c2cc3ccccc3oc2=O)[C@@H](NC(=O)CC(C)C)c2cc(OCCCO)ccc2N1C(=O)Cc1ccc(OC)cc1	0.221	-0.387 (inactive)	1.19 (inactive)	1.02 (inactive)	-0.505 (inactive)	0.0665	-0.128	-0.0652	0.304	0.97	-0.752 (inactive)	-0.193	5.95 (inactive)	0.711 (inactive)	0.863 (inactive)	0.5 (inactive)	-0.0561	0.166 (inactive)	0.381 (inactive)	1.38
C=CCNC(=O)[C@H]1[C@@H]2C(=O)O[C@@H](c3ccccc3)[C@@H](c3ccccc3)N2[C@@H](c2ccccc2OCCO)[C@]12C(=O)N(C(=O)OCCOC)c1ccc(C#Cc3ccc(OC)cc3)cc12	0.571	-2.77 (inactive)	-0.394 (inactive)	1.12 (inactive)	-0.261 (inactive)	0.12	-0.149	0.292	0.51	0.168	0.296 (inactive)	0.0114	2.46 (inactive)	1.98 (inactive)	0.0435 (inactive)	1.25 (inactive)	0.638	1.74 (inactive)	0.404 (inactive)	0.673
CC1=C([C@H](O)CCc2ccccc2)[C@H](CO)n2c(=O)n(-c3ccccc3)c(=O)n2C1	-0.0682	-1.13 (inactive)	-1.21 (inactive)	0.399 (inactive)	0.0978 (inactive)	-0.141	-0.202	0.217	-0.485	0.359	2.91 (inactive)	-0.06	1.44 (inactive)	-0.657 (inactive)	-0.237 (inactive)	-1.48 (inactive)	1.77	-0.53 (inactive)	-0.429 (inactive)	0.218
[N-]=[N+]=Nc1ccccc1C[C@]1(C(=O)N2CCOCC2)N=C(c2ccc(OCCCO)cc2)O[C@H]1c1ccccc1N=[N+]=[N-]	0.936	-4.16 (inactive)	-0.781 (inactive)	0.0686 (inactive)	-2.38 (inactive)	1.79	0.0757	1.32	0.946	1.76	1.76 (inactive)	0.15	30.7 (active)	25.3 (active)	1.18 (inactive)	6.73 (inactive)	2.28	-2.86 (inactive)	0.383 (inactive)	-2.57
